A selection: hits, their analogues and other compounds. The true share with any hit is near 2.4%.
D2 PAM-1 = positively modulates the human D2 dopamine receptor allosterically | P14416 | hit rate 0.34% among 340,000 | HEK293 T-REx D2, calcium flux, EC20 dopamine potentiation | AID 485347 | potentiation, % at 10 µM;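 active = potentiation over 3 SD above the plate norm, cut at about 30% in these data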; also: 0% is about no effect
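Cells plated with tetracycline inducer and held overnight at 30 C; calcium dye loaded 30–90 min at room temperature; baseline taken, compound added and read 180 s; EC20 dopamine then added and read 180 s.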
D2 ag-1 = agonists of human D2 dopamine receptor (beta-arrestin); P14416; DiscoveRx PathHunter D2 beta-arrestin, luminescence, 90 min; 100% = 57 uM dopamine signal; activation, % (concentration not given with the values); hit rate 0.084% among 360,000; in the data active = activation above about 40%; inconclusive = between about 15% and that limit
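Agonist mode: compounds alone added to overnight-plated D2 PathHunter cells for 90 min at 37 C, with 57 uM final dopamine (EC100) defining full response. Beta-arrestin recruitment detected by chemiluminescent reagent, read after 1 h at ambient temperature.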
D2 antagonist = antagonists of human D2 dopamine receptor; inhibition, % at 10 µM; AID 485344; hit rate 2% among 340,000; HEK293 TREx D2 cells, calcium flux, dopamine EC80; in the data active = inhibition above about 30%; inactive = below that, where a call was filed; also: 0% is about no effect
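Tetracycline-induced HEK293 TREx cells expressing D2 receptor forced-coupled to calcium signalling, loaded with no-wash calcium dye. Compounds added and calcium flux read 180 s, then dopamine added at EC80 and read a further 180 s.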
D2 ag-2 = agonists of human D2 dopamine receptor | HEK293 T-REx D2 cells, calcium flux agonist mode | activation, % at 2 µM | hit rate 0.53% among 340,000;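 active = activation over 3 SD above normal in the single-dose calcium agonist read, cut at about 30% in these data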; also: 0% is about no effect
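Tetracycline-induced HEK293 Trex cells with D2 receptor force-coupled to calcium signaling, plated overnight at 30 C and loaded with no-wash calcium dye. Calcium flux read kinetically for 180 s after compound addition; responses flag agonists.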
D2 PAM-2 = potentiates the human D2 dopamine receptor allosterically. P14416. DiscoveRx D2 beta-arrestin cells, luminescence, 90 min; 100% = 57 uM dopamine signal. potentiation, % (no concentration beside the values). hit rate 0.23% among 360,000. AID 624464; in the data active = potentiation above about 50%; inconclusive = mostly about 30% to 49%
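PathHunter beta-arrestin assay in DiscoveRx D2 cells. Compounds were added with an EC20 of dopamine (50 nM final) for 90 min at 37 deg C. Luminescence was read 1 h after detection reagent, with 57 uM dopamine as the EC100 control.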
D3 ag = activates human D3 dopamine receptor beta-arrestin recruitment | Potency, µM (top dose mostly 76.9 µM), for the others: top-dose activation, hits mostly activators | AID 720506 | DiscoveRx D3 beta-arrestin cells, luminescence, 90 min | shares compounds with D2 ag-2 | hit rate 4% among 2,300;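 also: potency is read from the fitted curve at half-maximal effect; 100% = dopamine control response; nearly all actives have a fitted effect of over 70% in size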
Target sequence (P35462 whole entry, looked up): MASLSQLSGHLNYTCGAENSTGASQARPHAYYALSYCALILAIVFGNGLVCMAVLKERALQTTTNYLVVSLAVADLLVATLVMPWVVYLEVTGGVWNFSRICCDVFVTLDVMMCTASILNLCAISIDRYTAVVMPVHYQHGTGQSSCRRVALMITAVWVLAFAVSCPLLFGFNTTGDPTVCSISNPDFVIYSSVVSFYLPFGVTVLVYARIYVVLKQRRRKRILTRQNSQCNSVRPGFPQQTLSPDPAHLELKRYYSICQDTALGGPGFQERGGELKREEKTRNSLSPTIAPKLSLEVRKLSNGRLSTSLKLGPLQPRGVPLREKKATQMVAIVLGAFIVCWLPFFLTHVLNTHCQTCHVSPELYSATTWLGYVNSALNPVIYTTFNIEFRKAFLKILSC
D2 ag-3 = activates human D2 dopamine receptor in D3 counterscreen. Potency, µM (top dose mostly 76.9 µM), inactives show at the highest dose activation, usual class: activators. DiscoveRx PathHunter D2 beta-arrestin, luminescence, 90 min; response scale: percent relative to full dopamine signal. hit rate 5.9% among 2,300. shares compounds with D2 ag-2; also: potency is read from the fitted curve at half-maximal effect; % of control where 0% means no effect; nearly all actives have a fitted effect of over 70% in size
Numbers without * were called inactive; ? = inconclusive; . = no result shown. Unless noted, calls follow the shape of the dose curve; as a rule, active = well fitted activation curve with a large enough effect; inconclusive = small, poorly fitted or top-dose-only effect; inactive = flat fitted curve, though single readings scatter.

SMILES | D2 PAM-1 | D2 ag-1 | D2 antagonist | D2 ag-2 | D2 PAM-2 | D3 ag | D2 ag-3
Cc1ccccc1CS(=O)(=O)Cc1ccc(C(=O)NCCc2ccc(Cl)cc2)o1 | -15.9 | . | . | . | . | . | .
CCOC(=O)[C@@H]1[C@H]2COc3ccc(Br)cc3[C@@H]2N2C(=O)N(c3ccc(Br)cc3)C(=O)[C@]12C | -18.8 | -4.3 | 9.1 | 32.4* | -0.7 | -1.5% | 7.3%
Cc1ccc(/C=C/C(=O)N2CCC(c3nc4ccccc4o3)CC2)cc1 | 3.3 | . | . | -1.7 | . | . | .
CS(=O)(=O)c1ccccc1C(=O)N1CCN(Cc2ccccc2)CC1 | . | 4.2 | . | . | -1.2 | -19.4% | 26.0%
O=C(CCCN1CCC(O)(c2cccc(C(F)(F)F)c2)CC1)c1ccc(F)cc1 | 16.5 | -4.0 | 9.4 | 0.9 | -34.0 | . | .
CN(C)c1ccc(S(=O)(=O)N2CCCCC2)cc1NC(=O)C1CSC2(C)CCC(=O)N12 (stereo unspecified) | 4.2 | -1.4 | -3.2 | 0.0 | -3.5 | 0.4% | -1.8%
CCN(c1ccc(F)cc1)S(=O)(=O)c1cccc2nsnc12 | -11.6 | -1.3 | -16.6 | 0.3 | -2.4 | . | .
CCC(Oc1ccc(F)cc1)C(=O)Nc1nc(-c2ccc(F)cc2)ns1 (stereo unspecified) | -19.4 | . | . | . | . | . | .
c1ccc(SCCN2CCN(c3ccccc3)CC2)cc1 | -20.3 | 4.6 | 60.1* | 22.6 | -35.4 | -9.1% | 9.8%
CC(COc1ccccc1)N1CCC(CO)(Cc2ccccc2)CC1 (stereo unspecified) | -11.8 | ? | 85.2* | 67.9* | -11.5 | 6.1% | ?
CC1(C)CCc2cc(CN3CCN(c4ccccn4)CC3)ccc2O1 | -20.6 | 13.1 | 85.2* | 77.0* | 4.3 | 16.5% | ?
O=C1CC(c2ccc(Cl)cc2)Sc2nc(-c3ccc(F)cc3)nn21 (stereo unspecified) | -1.2 | . | . | -0.5 | . | . | .
Cc1c(C(=O)N2CCN(Cc3ccc4c(c3)OCO4)CC2)sc2ncnc(N3CCN(c4ccccc4F)CC3)c12 | . | ? | . | . | 6.9 | 23.4% | ?
COc1ccc(C2N(Cc3ccccc3)CCN2Cc2ccccc2)cc1[N+](=O)[O-] | -12.9 | -3.2 | 11.0 | 10.4 | -13.1 | -10.2% | -4.6%
O=C(CC1NCCNC1=O)Nc1cccc(F)c1 (stereo unspecified) | 17.3 | . | . | 1.1 | . | . | .
CCC(=O)Nc1nc2c(OC)ccc(OC)c2s1 | -0.9 | -2.1 | -9.3 | -0.4 | -2.3 | . | .
c1ccc(N2CCN(Cc3cnc(N4CCOCC4)s3)CC2)cc1 | -40.0 | -10.0 | 38.3* | 63.0* | -13.5 | 7.4% | ?
COc1ccc(/C=N/NC(=O)CCn2cnc3ccccc32)cc1 | -7.7 | -2.0 | 3.6 | 1.9 | -1.5 | -5.4% | -2.6%
COc1cc(/C=N/NC(=O)CCN2CCN(c3ccccc3)CC2)cc(OC)c1OC | -9.6 | 0.6 | 29.8 | 18.9 | -16.8 | -3.5% | 6.3%
CCOC(=O)c1cc(C)n(CC2CCC(C(=O)Nc3ccc(Cl)cc3)CC2)c1C (stereo unspecified) | -5.4 | . | . | . | . | . | .
COc1ccccc1CCNC(C)CCc1ccc(O)cc1 (stereo unspecified) | -17.6 | 0.5 | 2.6 | 41.4* | -1.7 | ? | 6.2%
CC(C)c1ccc(NC(=O)CN2CCN(c3ccccn3)CC2)cc1 | -10.8 | 14.0 | -0.5 | 15.1 | -9.3 | . | .
COc1ccc(S(=O)(=O)NCC(c2ccc3c(c2)OCO3)N2CCN(c3ccccc3)CC2)cc1 (stereo unspecified) | -26.3 | ? | 72.8* | 66.1* | 28.1 | 15.9% | 11.2µM*
CC(C)c1cnc2c(c1SCC(=O)c1ccccc1)c(=O)n(C)c(=O)n2C | 10.8 | . | . | -0.6 | . | . | .
O=C(O)c1n[nH]c2c1CCCCC2 | 3.2 | 1.0 | 20.5 | 1.0 | 17.1 | . | .
CCN(c1cccc(C)c1)S(=O)(=O)c1ccc2c(c1)CCN2C(C)=O | -15.2 | -0.7 | 1.5 | -0.5 | -35.8 | . | .
